Env fusion inh: inhibitors of HIV-1 Env-driven cell-cell fusion, primary screen, HeLa-JRFL effector, CEM21 target cells, luciferase; actives 1.1% (n = 360,000); inhibition, % at 12.3 µM; AID 651610, 2012;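 active = mean replicate inhibition score of at least 50 and every replicate individually at or above 50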
INS-1E GSIS act: GLuc luminescence reporter in INS-1E cells, primary screen for activators of glucose-dependent secretion of insulin; INS-1E GLuc reporter insulin secretion, 2-3 h; activation, % at 16.6 µM; actives 0.61% (n = 370,000);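 active = lowest replicate activation of at least 40%, so every replicate reaches that level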
PGC1a acetyl inh: inhibitors of PGC1a acetylation signal, primary screen, cell-based, U2OS, AlphaScreen, inhibitor mode; AlphaScreen anti-acetyl-lysine; with virally co-expressed GCN5 acetyltransferase; inhibition, % at 15.6 µM; actives 0.17% (n = 350,000);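 active = every replicate shows inhibition of at least 40%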
EWS-Fli block: EWS/Fli-driven NR0B1 reporter inhibitors, primary screen, A673 cells, NR0B1 luciferase, luminescence, MLPCN library. viability-normalised. inhibition, % at 12.6 µM. actives 0.67% (n = 350,000). AID 651661, 2012;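 active = mean inhibition of at least 50% after viability correction, with every replicate also passing that limit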;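 note: firefly luciferase signal divided by Alamar Blue viability fluorescence both relative to DMSO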
PAX8 reporter: inhibitors of PAX8-driven TPO luciferase reporter, primary screen, RMG-I cells, single concentration | SteadyGlo, 24 h | inhibition, % at 12.6 µM | actives 1.2% (n = 360,000) | AID 652154, 2013;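 active = mean replicate inhibition at least 60% with every replicate also reaching 60%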;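 note: luciferase light reporting Pax8 driven TPO promoter activity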
F508del corr: F508del CFTR correction, initial screen, CFBE line, single point; CFBE cells, YFP halide quenching; stimulated with forskolin plus potentiator P3; % fluorescence drop versus neutral controls; activity (quench increase), % at 7.58 µM; actives 0.36% (n = 350,000); AID 720511, 2013;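 active = mean added fluorescence quench of at least 8% versus neutral control, with both replicates also reaching 8%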;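 note: cells transiently co-express mutant CFTR-F508del with the halide-sensitive YFP; corrector assay measuring rescue of mutant channel to the surface after 24 h compound exposure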
Of the large screens only hits and unclear results are named; the others gave an inactive call; ! = a repeat was not active; [ ] = remark or other dose. A selection: hits, their analogues and other compounds. The true share with any hit is near 2.7%.

COc1ccc(/C=N/N(C(C)=O)c2nc(-c3ccc(C)cc3)cs2)cc1	INS-1E GSIS act 146 (no result: EWS-Fli block, PAX8 reporter, F508del corr)
CC(C)(C)OC(=O)N[C@@H](Cc1ccccc1)c1nnc(S(=O)(=O)Cc2ccccc2)o1	INS-1E GSIS act 169.4 (no result: PGC1a acetyl inh, EWS-Fli block, F508del corr)
O=C(N[C@H]1CC[C@H](CCn2cc(C3CCCC3)nn2)O[C@H]1CO)c1cccnc1	none (no result: Env fusion inh, PGC1a acetyl inh, EWS-Fli block, PAX8 reporter, F508del corr)
C=CCNC(=O)[C@@H]1[C@H]2C(=O)O[C@H](c3ccccc3)[C@H](c3ccccc3)N2[C@H](c2ccccc2OCCO)[C@@]12C(=O)N(C(=O)OCCOC)c1ccc(C#CC3(O)CCCCCC3)cc12	PAX8 reporter 71.4 (no result: INS-1E GSIS act, PGC1a acetyl inh)
CCSc1nnc([C@H](Cc2ccccc2)NC(=O)OC(C)(C)C)o1	none (no result: INS-1E GSIS act, EWS-Fli block, PAX8 reporter, F508del corr)
Cc1cccc2c(CC(=O)Nc3ccccc3)noc12	PAX8 reporter 64 (no result: F508del corr)
COc1ccc2c3c(n(C)c2c1)[C@@H](CO)N(C(C)=O)CC31CCN(Cc2cncnc2)CC1	none (no result: Env fusion inh, PGC1a acetyl inh, EWS-Fli block, PAX8 reporter, F508del corr)
O=C(Cc1ccncc1)Nc1ccc2c(c1)[C@H]1C[C@H](CC(=O)N3CCCCC3)O[C@@H](CO)[C@H]1O2	none
O=C(O)c1c(NC(=O)N2CCOCC2)sc2c1CCCC2	INS-1E GSIS act 62.3 (no result: PGC1a acetyl inh)
COc1ccc2sc3c(=O)[nH]c4ccccc4c3c2c1	INS-1E GSIS act 103 (no result: Env fusion inh, EWS-Fli block, PAX8 reporter, F508del corr)
Cc1ccc(C)c(CSC2=NCCN2C(=O)Cc2ccc([N+](=O)[O-])cc2)c1	PAX8 reporter 95 (no result: PGC1a acetyl inh, F508del corr)
C[C@H](CO)N1C[C@H](C)[C@H](CN(C)S(=O)(=O)c2ccc(F)cc2)Oc2ccc(NC(=O)Nc3ccc(C(F)(F)F)cc3)cc2CC1=O	none (no result: Env fusion inh, PAX8 reporter)
C[C@@H]1CCCCO[C@@H](CN(C)C(=O)c2ccccc2)[C@H](C)CN([C@H](C)CO)C(=O)c2cc(NS(=O)(=O)c3ccc(F)cc3)ccc2O1	none
OC[C@@H]1CC[C@@H]2O[C@H](CCc3ccc(C#Cc4ccccc4)cc3)[C@H](n3cc(-c4ccccc4)nn3)C[C@@H]2O1	none (no result: Env fusion inh, INS-1E GSIS act, PGC1a acetyl inh)
O=C(Cc1ccc(Br)cc1)NCc1ccccc1	F508del corr 20 (no result: PGC1a acetyl inh)
Cc1ccc(C(=O)Nc2ccc3c(c2)OCCO3)c(C)c1	EWS-Fli block 79.0, PAX8 reporter 67.6
Cc1ccc(NC(=O)COc2ccc(Br)cc2CO)cc1S(=O)(=O)N1CCOCC1	F508del corr 8.6 (no result: PGC1a acetyl inh)
COc1ccccc1NS(=O)(=O)c1cccc(C(=O)N/N=C/c2ccc3c(c2)OCCO3)c1	none (no result: PGC1a acetyl inh, EWS-Fli block, F508del corr)
C[C@@H]1CCCCO[C@@H](CN(C)S(=O)(=O)c2ccc(Cl)cc2)[C@H](C)CN([C@@H](C)CO)C(=O)c2cc(NC(=O)Nc3ccc(C(F)(F)F)cc3)ccc2O1	none
COCC(=O)Nc1ccc2c(c1)[C@H]1C[C@@H](CC(=O)OC)O[C@H](CO)[C@H]1O2	none (no result: Env fusion inh)
CC(=O)N1CCN(c2nnc(-c3ccc(C)cc3)c3ccccc23)CC1	INS-1E GSIS act 40.9 (no result: PGC1a acetyl inh)
COC(=O)CSc1ncnc2scc(-c3ccccc3)c12	INS-1E GSIS act 60
C/C(N)=C(/C#N)C(=O)CSc1nc(C2CCCCC2)n(-c2ccccc2)n1	Env fusion inh 67!
CCOC(=O)c1[nH]c(C)c(/C(O)=C2\C(=O)C(=O)N(CCCN3CCOCC3)C2c2cccs2)c1C (stereo unspecified)	F508del corr 15
Cn1cc(C(=O)N/N=C/c2ccc3c(c2)OCO3)c2ccccc21	F508del corr 9.1 (no result: PGC1a acetyl inh)
COC(=O)C[C@H]1CC[C@H]2[C@H](COc3ccc(NC(=O)c4ccccc4)cc3C(=O)N2C)O1	none
Cn1c(=O)c2c(nc(SCC(=O)NCc3ccc4c(c3)OCO4)n2Cc2ccc(Cl)cc2)n(C)c1=O	Env fusion inh 106 (no result: INS-1E GSIS act, PGC1a acetyl inh, EWS-Fli block, F508del corr)
CN(C)c1ccc(/C=C2/SC(=O)N(CCN=C3NS(=O)(=O)c4ccccc43)C2=O)cc1	none (no result: F508del corr)
COc1ccc(CNC(=O)C2=CC(c3ccc(OC)c(OC)c3)=NS(=O)(=O)N2C)cc1	none (no result: Env fusion inh)
COP(=O)(OC)c1nc(-c2cccc3ccccc23)oc1NCCc1ccccc1	none (no result: PGC1a acetyl inh)
C[C@H](CO)N1C[C@H](C)[C@H](CN(C)CC2CCCCC2)Oc2ccc(NC(=O)c3ccncc3)cc2C1=O	none
CCNc1ccc(C(=O)OCC(=O)NCc2ccccc2Cl)cc1[N+](=O)[O-]	INS-1E GSIS act 58.8 (no result: PGC1a acetyl inh, EWS-Fli block, F508del corr)
C=CCNC(=O)[C@@H]1[C@H]2C(=O)O[C@H](c3ccccc3)[C@H](c3ccccc3)N2[C@H](c2ccccc2OCCO)[C@@]12C(=O)N(C(=O)OCCOC)c1ccc(C#CC3=CCCCC3)cc12	PAX8 reporter 68.0 (no result: INS-1E GSIS act, PGC1a acetyl inh)
Cc1noc(C)c1NC(=O)Nc1ccc2c(c1)C(=O)N([C@H](C)CO)C[C@@H](C)[C@@H](CN(C)Cc1ccc(C(F)(F)F)cc1)OCCCC[C@H](C)O2	none
CCC(=O)N1[C@H](CO)[C@H](c2ccc(-c3cccc(F)c3)cc2)[C@H]1CNC(C)=O	none (no result: Env fusion inh)
O=c1c2c([N+](=O)[O-])cc([N+](=O)[O-])cc2sn1Cc1ccccc1	INS-1E GSIS act 128.4 (no result: PGC1a acetyl inh)
COc1ccc(-n2c(-c3ccc(Cl)cc3)c[n+]3c2CCc2ccccc2-3)cc1	PAX8 reporter 94
C=C(CC)C(=O)c1ccc(OCC(=O)O)c(Cl)c1Cl	PAX8 reporter 81 (no result: INS-1E GSIS act, F508del corr)
O=C(N[C@@H]1CC[C@H](CCNC(=O)C2CCOCC2)O[C@@H]1CO)c1ccccn1	none
COCc1cc(C)nc(OCC(=O)N/N=C/c2ccc(-c3cc([N+](=O)[O-])ccc3C)o2)c1C#N	Env fusion inh 64.0 (no result: INS-1E GSIS act, EWS-Fli block, F508del corr)
CC1(Cc2cccc(F)c2)C(=O)Nc2ccc(S(=O)(=O)NC3CCCCC3)cc21 (stereo unspecified)	Env fusion inh 57.8
Cc1ccc(C2CC(c3cccs3)=NN2C(=O)CCl)cc1 (stereo unspecified)	EWS-Fli block 65
CCCCNC(=O)c1onc(CSc2ccccc2F)c1C(=O)O	none
C[C@@H]1CN([C@H](C)CO)C(=O)c2cc(NS(=O)(=O)c3ccccc3)ccc2O[C@@H](C)CCCCO[C@@H]1CN(C)Cc1ccc(C(F)(F)F)cc1	PAX8 reporter 101.7
c1ccc(-c2ccc3c(c2)c2c4n3CCN=C4CCC2)cc1	Env fusion inh 59.7 (no result: INS-1E GSIS act, EWS-Fli block, PAX8 reporter, F508del corr)
O=C(Cc1ccccn1)NCC[C@H]1CC[C@@H](NC(=O)Nc2ccc(Cl)cc2)[C@@H](CO)O1	none (no result: Env fusion inh, EWS-Fli block, PAX8 reporter)
O=C(C[C@@H]1C[C@@H]2c3cc(NC(=O)C4CCOCC4)ccc3O[C@@H]2[C@H](CO)O1)NCc1ccccc1	none
COC(=O)c1sc(N)c(C(=O)OC)c1COC(=O)c1c(C)noc1C	none (no result: INS-1E GSIS act, EWS-Fli block, F508del corr)
C[C@@H]1CN([C@H](C)CO)C(=O)c2cc(-c3cccnc3)cnc2O[C@@H]1CN(C)Cc1ccccc1	none (no result: PAX8 reporter)
CCOC(=O)N1CCC(n2c(SCC(=O)N3CCC(C)CC3)nc3ccccc3c2=O)CC1	Env fusion inh 54 (no result: INS-1E GSIS act, PGC1a acetyl inh, EWS-Fli block, F508del corr)
CN(C)c1ccc(/C=C2\SC(=O)N(CCc3nnc(N)s3)C2=O)cc1	EWS-Fli block 82
COc1ccc(CC(=O)OCC(=O)N2CCc3ccccc32)cc1OC	INS-1E GSIS act 121.2 (no result: Env fusion inh)

Bioassay records (PubChem)
